Measurements reported in PubChem BioAssay AID686978 (National Center for Advancing Translational Sciences (NCATS), 2013).
The whole screen tested about 420,000 compounds, of which about 64,000 (15%) were called active. Not shown: some 27% with an inconclusive outcome. The call rests on the fitted dose curve; in most records, active means well fitted inhibition curve with a large enough effect; inconclusive means small, poorly fitted or top-dose-only effect; inactive means flat fitted curve, though single readings scatter. These entries were drawn from the full list.

experiment: qHTS for Inhibitors of human tyrosyl-DNA phosphodiesterase 1 (TDP1): qHTS in cells in absence of CPT; details: DT40 Tdp1-/- hTDP1 cells, no CPT, ATP luminescence, 48 h; activity change, negative = growth inhibition: at 46.2 µM (top of the series); further: nearly all actives have a fitted effect of over 55% in size
Summary of the method: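 Seeded 400 DT40-hTDP1 cells/well (vehicle DMSO, no 20 nM CPT); pinned compounds; ≥48 hr at 37 °C; CellTiter-Glo luminescence as viability measure.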
On the % scale 0 is the no-effect control and ±100 the full control effect; potency means the concentration at half of the fitted maximal effect.

Compound	activity change, negative = growth inhibition	Potency
Cn1c(=O)c2c(nc(SCC(=O)Nc3ccc(F)cc3)n2Cc2ccccc2)n(C)c1=O	–	4.61 µM (active)
COC(=O)C1=C(C)N(C)C(C)=C(C(=O)OC)C1c1cccc(Br)c1	-23.5% (inactive)	–
CC(=O)Nc1ccc(S(=O)(=O)N(C)c2nc3ccccc3nc2Cl)cc1	–	23.1 µM (active)
O=C(NCc1ccco1)C(c1ccncc1)N(C(=O)Cn1nnc2ccccc21)c1ccccc1 (stereo not given)	-4.11% (inactive)	–
CCOC(=O)C1=C(CNC2CCCCC2)NC(=O)NC1c1cc(C)ccc1C (stereo not given)	–	20.6 µM (active)
Cc1ccc(Nc2nc(N)nc(CSc3nnc(C)s3)n2)cc1	-20.7% (inactive)	–
O=C(c1cccc(N2CCCC2=O)c1)N1CCOCC1	-0.431% (inactive)	–
COCCCNc1nc2ccccc2nc1NS(=O)(=O)c1ccc(F)cc1	-1.47% (inactive)	–
COc1ccc(-c2nnco2)cc1OC	-8.54% (inactive)	–
Cc1nc2sc(C(c3ccco3)N3CCC4(CC3)OCCO4)c(O)n2n1 (stereo not given)	1.96% (inactive)	–
CC(=O)N1CCSc2ccc(S(=O)(=O)N3CCC(C)CC3)cc21	–	14.6 µM (active)
COc1ccccc1C(=O)Nc1cccc(C(=O)N2CCOCC2)c1	3.1% (inactive)	–
O=C(CN1CCCSc2ccccc21)N1CCN(S(=O)(=O)c2cccc(F)c2)CC1	–	7.31 µM (active)
COc1ccc(-c2ccc(CCC(=O)O)n2-c2ccc(O)cc2)cc1	-9.04% (inactive)	–
COc1ccc(S(=O)(=O)Nc2ccc3c(c2)OCO3)cc1Cl	-29.2% (inactive)	–
CCN(CC)c1ccc2cc(C(=O)O)c(=O)oc2c1	-13.5% (inactive)	–
CN(C(=O)CN1CCN(c2cc(-c3ccc(OCc4ccccc4)cc3)ncn2)CC1)c1ccccc1	–	18.4 µM (active)
CC(C)CC(=O)Nc1cc(C(F)(F)F)ccc1N1CCOCC1	-14.8% (inactive)	–
N#Cc1ccc(C(=O)Nc2nc(-c3cccs3)c(C(=O)C(F)(F)F)s2)cc1	–	1.3 µM (active)
NS(=O)(=O)c1ccc(CNC(=S)NC(=O)c2ccco2)cc1	-21.3% (inactive)	–
CCC1=C(C(=O)OC)C(c2cc(OC)ccc2OC)C(C#N)=C(N)O1 (stereo not given)	-25% (inactive)	–
O=C1N=C2SCCN2/C1=C\c1c(Cl)cccc1Cl	-11.7% (inactive)	–
Cc1nc(SCC(=O)Nc2cc(C)on2)c2c3c(sc2n1)CCCC3	-22.6% (inactive)	–
COC(=O)c1ccc(COc2ccc(/C=N/NC(=O)C(=O)Nc3ccc(OC)cc3)cc2OC)o1	-23.3% (inactive)	–
CC(NC(=O)c1ccc(Cl)cc1)C(=O)N1CCCCC1 (stereo not given)	-9.8% (inactive)	–
COc1ccc(NC(=O)CSc2nc(SC)ns2)c(OC)c1	-27.9% (inactive)	–
CCOC(=O)C1=C(C)NC(SC)=NC1c1ccccc1 (stereo not given)	-25.7% (inactive)	–
C/C=C/C1=C(C(=O)O)N2C(=O)[C@@H](NC(=O)[C@H](N)c3ccc(O)cc3)[C@H]2SC1	-2.02% (inactive)	–

Compound	activity change, negative = growth inhibition	Potency
CC(=O)c1sc(NC(=O)c2ccc(C)cc2)nc1C	-8.46% (inactive)	–
CC(C)(C)c1ccc(NC(=O)NCc2ccco2)cc1	–	14.6 µM (active)
Cc1nnc(N/N=C/c2ccccn2)[nH]c1=O	–	2.91 µM (active)
Cc1ccc2cc(CCNC(=O)c3c(-c4ccccc4Cl)noc3C)c(=O)[nH]c2c1	–	18.4 µM (active)
O=C(O)CC1=C(Nc2ccccc2)C(=O)N(c2ccccc2)C1c1ccc(Cl)cc1 (stereo not given)	-5.86% (inactive)	–
CC1=NN(C(=O)CCCc2ccccc2)C(O)(C(F)(F)F)C1 (stereo not given)	0.642% (inactive)	–
O=C(C[C@H]1CC[C@@H](NC(=O)c2ccncc2)[C@@H](CO)O1)NCC1CC1	-1.98% (inactive)	–
CCC(c1nnnn1C1CCCC1)N1CCN(C(=O)c2ccco2)CC1 (stereo not given)	1.8% (inactive)	–
N#C/C(=C1/CCCN1)c1ccccn1	4.88% (inactive)	–
CCOc1ccc(C(C)=O)cc1COC(=O)CN1C(=O)NC2(CCCC2)C1=O	-25.4% (inactive)	–
O=C(NCCc1cccc(F)c1)C1CCCN(c2nc3ccccc3s2)C1 (stereo not given)	–	23.1 µM (active)
O=C1C2N=NN(CC(=O)N3N=C(c4cccc5ccccc45)CC3c3ccccc3)C2C(=O)N1c1ccccc1 (stereo not given)	–	29.1 µM (active)
C1=C(N2CCOCC2)/C(=C/c2nc3ccccc3[nH]2)CC1	–	23.1 µM (active)
CS/C(=C\C(=O)c1ccco1)Nc1ccccc1Cl	-29.9% (inactive)	–
CC(=O)NCC(O)c1ccc([N+](=O)[O-])cc1 (stereo not given)	0.615% (inactive)	–
O=C(Nc1ccn(Cc2ccccc2)n1)c1cccc(F)c1	-29.1% (inactive)	–
Cc1cc(N2C(=O)C(=O)/C(=C(/O)c3ccccc3)C2c2cccc(Br)c2)no1 (stereo not given)	-12.7% (inactive)	–
COc1ccccc1C(=O)NC(CCSC)C(=O)NNC(=O)c1csc(N2CCOCC2)n1 (stereo not given)	-22% (inactive)	–
Cc1ccc(CNC(=O)CCNS(=O)(=O)c2cccc3nonc23)cc1	-8.67% (inactive)	–
C/C(=N\NC(=O)c1ccc(CSc2nc(C)cc(C)n2)cc1)C1CCCCC1	-16.8% (inactive)	–
COc1ccc(CNC(=O)c2cc3c(=O)n4ccccc4nc3n(CC3CCCO3)c2=N)cc1 (stereo not given)	-22.2% (inactive)	–
CCCNC(=O)c1ccc(N2CCC3(CC2)CC(c2cccc(Br)c2)=NO3)c(NC(=O)c2ccco2)c1	–	6.51 µM (active)
CC1CC(c2ccccc2)n2nc(NC(=O)c3cccs3)nc2N1 (stereo not given)	-20.4% (inactive)	–
CCn1ccnc1CN1CCCC(C(=O)c2ccc3c4c(cccc24)CC3)C1 (stereo not given)	–	4.61 µM (active)
Cc1nc2c(-c3ccc(F)cc3)c(C)nn2c(C)c1CCC(=O)N1CCN(c2ccccn2)CC1	-25.4% (inactive)	–
Cc1nnc(SCC(N)=O)n1CC1CCCO1 (stereo not given)	-19.1% (inactive)	–
O=C(Nc1ccccc1F)C1C2C=CC3(O2)C1C(=O)N(c1cccnc1)C3C(=O)NC1CCCCC1 (stereo not given)	-2.74% (inactive)	–
